{"source": "PubChem BioAssay AID540361", "about": "(National Center for Advancing Translational Sciences (NCATS), 2011)", "molecular_target": "Lysosomal acid glucosylceramidase (Homo sapiens) (UniProt P04062)", "experiment": "Activators of Human alpha-Glucosidase as a Potential Chaperone Treatment of Pompe Disease: Alpha-Galactosidase Counter Screen", "settings": "purified human alpha-galactosidase, 4-MU fluorogenic substrate", "from_the_text": "Alpha-glucosidase is responsible for hydrolysis of terminal, non-reducing 1,4-linked alpha-D-glucose residues with release of alpha-D-glucose. It is a lysosomal hydrolase that is required for the degradation of a small percentage (1-3%) of cellular glycogen in human. Deficiency of this enzyme results in glycogen-storage disease type II (GSDII), also referred to as Pompe disease, an autosomal recessive disorder. Structurally normal glycogen is accumulated in lysosomes and cytoplasm in affected patients, primarily in muscle tissues. Excessive glycogen storage within lysosomes may interrupt normal functioning of other organelles and leads to cellular injury. In turn, this leads to enlargement and dysfunction of the entire organ involved (eg, cardiomyopathy and muscle weakness). […]\nThis is a fluorogenic enzyme assay with 4-methylumbelliferyl-[…] as the substrate and human alpha-galactosidase as the enzyme preparation. […] 4-methyllumbelliferone, can be excited at 365 nm and emits at 440 nm which can be detected by a standard fluorescence plate reader. […] In the AC50 values were determined from concentration-response data modeled with the standard Hill equation. […] (5) Add 2 ul stop solution (1M NaOH and 1M Glycine mixture, pH 10) (6) Detect the assay plate in a ViewLux plate reader (PerkinElmer) with Ex=365 nm and Em=440nm. […]", "note": "Results filed as inconclusive are left out. Activity calls are given as the source filed them. Calls follow the shape of the dose curve; as a rule, active = well fitted curve in the direction sought with a large enough effect; inconclusive = small, poorly fitted or top-dose-only effect, or another doubt; inactive = no such curve, though single readings can be large or run the other way."}
{"smiles": "CCCN1CNc2c(c(=O)[nH]c(=S)n2CCc2cccc(Cl)c2Cl)C1", "values": [{"measurement": "Potency", "value": "9.13 µM (active)"}]}
